From the supplement of paper PMC11732987, “Enantioselective OTUD7B fragment discovery through chemoproteomics screening and high-throughput optimisation” (Communications Chemistry, 2025)

Legend:
Assay in all cases: log2 ratio of Biotin-Ahx-Ub-VS probe labelling (fragment/DMSO); higher = less target engagement (more negative = stronger competition), active = hit call of the paper (q ≤ 0.05, log2 ratio ≤ -1)
Conditions in all cases: compound concentration: 200 uM; treatment time: 3 h
[1] = target: T1, USP19 (UniProt O94966)
T1 sequence (whole entry): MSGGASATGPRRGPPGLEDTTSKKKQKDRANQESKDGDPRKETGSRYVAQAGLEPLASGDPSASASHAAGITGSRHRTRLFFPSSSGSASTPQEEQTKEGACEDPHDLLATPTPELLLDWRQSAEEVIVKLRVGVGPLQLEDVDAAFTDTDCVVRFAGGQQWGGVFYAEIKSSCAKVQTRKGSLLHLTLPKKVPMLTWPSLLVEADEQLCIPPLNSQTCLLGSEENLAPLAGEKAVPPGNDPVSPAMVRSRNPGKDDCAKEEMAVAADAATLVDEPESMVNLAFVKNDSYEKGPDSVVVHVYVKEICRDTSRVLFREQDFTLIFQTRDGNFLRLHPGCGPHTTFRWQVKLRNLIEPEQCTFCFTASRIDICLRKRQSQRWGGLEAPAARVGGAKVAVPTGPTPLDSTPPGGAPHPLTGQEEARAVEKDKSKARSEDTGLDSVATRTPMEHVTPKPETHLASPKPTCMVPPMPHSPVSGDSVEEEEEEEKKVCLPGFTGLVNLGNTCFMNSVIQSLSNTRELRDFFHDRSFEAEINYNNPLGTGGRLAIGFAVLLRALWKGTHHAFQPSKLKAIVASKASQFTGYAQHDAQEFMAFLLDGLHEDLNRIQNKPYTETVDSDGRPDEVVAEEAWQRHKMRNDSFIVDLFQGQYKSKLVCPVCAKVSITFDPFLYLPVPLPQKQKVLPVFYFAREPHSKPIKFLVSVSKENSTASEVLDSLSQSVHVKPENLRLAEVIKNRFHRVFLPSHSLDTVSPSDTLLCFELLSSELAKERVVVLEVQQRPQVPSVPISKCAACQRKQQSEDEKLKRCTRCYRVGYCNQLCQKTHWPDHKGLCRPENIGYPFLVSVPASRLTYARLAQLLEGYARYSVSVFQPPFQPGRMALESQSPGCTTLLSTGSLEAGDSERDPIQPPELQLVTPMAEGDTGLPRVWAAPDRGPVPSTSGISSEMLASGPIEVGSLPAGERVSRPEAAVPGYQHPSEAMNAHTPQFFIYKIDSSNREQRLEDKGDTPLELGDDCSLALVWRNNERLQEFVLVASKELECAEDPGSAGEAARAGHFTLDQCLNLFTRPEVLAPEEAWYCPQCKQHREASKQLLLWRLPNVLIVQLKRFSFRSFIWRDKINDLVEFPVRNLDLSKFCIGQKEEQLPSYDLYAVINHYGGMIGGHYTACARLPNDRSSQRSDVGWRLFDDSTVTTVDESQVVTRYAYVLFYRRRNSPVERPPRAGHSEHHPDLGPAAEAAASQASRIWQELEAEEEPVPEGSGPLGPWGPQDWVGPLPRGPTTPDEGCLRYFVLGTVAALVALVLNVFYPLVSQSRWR
Summary of the method: (§1)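 HEK293T lysate (495 µg per sample, in Tris/CHAPS/IGEPAL buffer with protease inhibitors) was treated in triplicate with fragment at 200 µM or with DMSO for 3 h. It was then treated with Biotin-Ahx-Ub-VS (0.5 µM final) for 1 h. Labelled DUBs were NeutrAvidin-enriched, digested with LysC and trypsin, and run by diaPASEF LC-MS/MS. Spectronaut label-free quantities were global-median-normalised. Values are average log2 ratios fragment/DMSO by unpaired t-test, using proteins with ≥2 unique peptides.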

[2] = target: T2, USP22 (UniProt Q9UPT9)
T2 sequence (whole entry): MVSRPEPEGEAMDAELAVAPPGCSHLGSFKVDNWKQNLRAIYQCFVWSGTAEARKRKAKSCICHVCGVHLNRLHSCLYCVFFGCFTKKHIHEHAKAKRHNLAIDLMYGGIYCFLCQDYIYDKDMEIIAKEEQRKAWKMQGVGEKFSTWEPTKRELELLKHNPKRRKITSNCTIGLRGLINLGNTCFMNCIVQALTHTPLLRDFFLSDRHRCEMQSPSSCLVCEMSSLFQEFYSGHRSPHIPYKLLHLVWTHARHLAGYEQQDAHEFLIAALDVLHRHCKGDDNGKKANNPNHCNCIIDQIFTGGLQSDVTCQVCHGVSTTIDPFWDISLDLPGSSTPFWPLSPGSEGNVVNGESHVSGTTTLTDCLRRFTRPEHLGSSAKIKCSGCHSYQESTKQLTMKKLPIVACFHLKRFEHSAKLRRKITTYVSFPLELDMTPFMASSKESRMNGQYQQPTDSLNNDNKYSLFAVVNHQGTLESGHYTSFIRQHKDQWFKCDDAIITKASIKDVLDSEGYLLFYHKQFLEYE
Summary of the method: as §1

[3] = target: USP24 (UniProt Q9UPU5)
USP24, sequence (Q9UPU5 whole entry): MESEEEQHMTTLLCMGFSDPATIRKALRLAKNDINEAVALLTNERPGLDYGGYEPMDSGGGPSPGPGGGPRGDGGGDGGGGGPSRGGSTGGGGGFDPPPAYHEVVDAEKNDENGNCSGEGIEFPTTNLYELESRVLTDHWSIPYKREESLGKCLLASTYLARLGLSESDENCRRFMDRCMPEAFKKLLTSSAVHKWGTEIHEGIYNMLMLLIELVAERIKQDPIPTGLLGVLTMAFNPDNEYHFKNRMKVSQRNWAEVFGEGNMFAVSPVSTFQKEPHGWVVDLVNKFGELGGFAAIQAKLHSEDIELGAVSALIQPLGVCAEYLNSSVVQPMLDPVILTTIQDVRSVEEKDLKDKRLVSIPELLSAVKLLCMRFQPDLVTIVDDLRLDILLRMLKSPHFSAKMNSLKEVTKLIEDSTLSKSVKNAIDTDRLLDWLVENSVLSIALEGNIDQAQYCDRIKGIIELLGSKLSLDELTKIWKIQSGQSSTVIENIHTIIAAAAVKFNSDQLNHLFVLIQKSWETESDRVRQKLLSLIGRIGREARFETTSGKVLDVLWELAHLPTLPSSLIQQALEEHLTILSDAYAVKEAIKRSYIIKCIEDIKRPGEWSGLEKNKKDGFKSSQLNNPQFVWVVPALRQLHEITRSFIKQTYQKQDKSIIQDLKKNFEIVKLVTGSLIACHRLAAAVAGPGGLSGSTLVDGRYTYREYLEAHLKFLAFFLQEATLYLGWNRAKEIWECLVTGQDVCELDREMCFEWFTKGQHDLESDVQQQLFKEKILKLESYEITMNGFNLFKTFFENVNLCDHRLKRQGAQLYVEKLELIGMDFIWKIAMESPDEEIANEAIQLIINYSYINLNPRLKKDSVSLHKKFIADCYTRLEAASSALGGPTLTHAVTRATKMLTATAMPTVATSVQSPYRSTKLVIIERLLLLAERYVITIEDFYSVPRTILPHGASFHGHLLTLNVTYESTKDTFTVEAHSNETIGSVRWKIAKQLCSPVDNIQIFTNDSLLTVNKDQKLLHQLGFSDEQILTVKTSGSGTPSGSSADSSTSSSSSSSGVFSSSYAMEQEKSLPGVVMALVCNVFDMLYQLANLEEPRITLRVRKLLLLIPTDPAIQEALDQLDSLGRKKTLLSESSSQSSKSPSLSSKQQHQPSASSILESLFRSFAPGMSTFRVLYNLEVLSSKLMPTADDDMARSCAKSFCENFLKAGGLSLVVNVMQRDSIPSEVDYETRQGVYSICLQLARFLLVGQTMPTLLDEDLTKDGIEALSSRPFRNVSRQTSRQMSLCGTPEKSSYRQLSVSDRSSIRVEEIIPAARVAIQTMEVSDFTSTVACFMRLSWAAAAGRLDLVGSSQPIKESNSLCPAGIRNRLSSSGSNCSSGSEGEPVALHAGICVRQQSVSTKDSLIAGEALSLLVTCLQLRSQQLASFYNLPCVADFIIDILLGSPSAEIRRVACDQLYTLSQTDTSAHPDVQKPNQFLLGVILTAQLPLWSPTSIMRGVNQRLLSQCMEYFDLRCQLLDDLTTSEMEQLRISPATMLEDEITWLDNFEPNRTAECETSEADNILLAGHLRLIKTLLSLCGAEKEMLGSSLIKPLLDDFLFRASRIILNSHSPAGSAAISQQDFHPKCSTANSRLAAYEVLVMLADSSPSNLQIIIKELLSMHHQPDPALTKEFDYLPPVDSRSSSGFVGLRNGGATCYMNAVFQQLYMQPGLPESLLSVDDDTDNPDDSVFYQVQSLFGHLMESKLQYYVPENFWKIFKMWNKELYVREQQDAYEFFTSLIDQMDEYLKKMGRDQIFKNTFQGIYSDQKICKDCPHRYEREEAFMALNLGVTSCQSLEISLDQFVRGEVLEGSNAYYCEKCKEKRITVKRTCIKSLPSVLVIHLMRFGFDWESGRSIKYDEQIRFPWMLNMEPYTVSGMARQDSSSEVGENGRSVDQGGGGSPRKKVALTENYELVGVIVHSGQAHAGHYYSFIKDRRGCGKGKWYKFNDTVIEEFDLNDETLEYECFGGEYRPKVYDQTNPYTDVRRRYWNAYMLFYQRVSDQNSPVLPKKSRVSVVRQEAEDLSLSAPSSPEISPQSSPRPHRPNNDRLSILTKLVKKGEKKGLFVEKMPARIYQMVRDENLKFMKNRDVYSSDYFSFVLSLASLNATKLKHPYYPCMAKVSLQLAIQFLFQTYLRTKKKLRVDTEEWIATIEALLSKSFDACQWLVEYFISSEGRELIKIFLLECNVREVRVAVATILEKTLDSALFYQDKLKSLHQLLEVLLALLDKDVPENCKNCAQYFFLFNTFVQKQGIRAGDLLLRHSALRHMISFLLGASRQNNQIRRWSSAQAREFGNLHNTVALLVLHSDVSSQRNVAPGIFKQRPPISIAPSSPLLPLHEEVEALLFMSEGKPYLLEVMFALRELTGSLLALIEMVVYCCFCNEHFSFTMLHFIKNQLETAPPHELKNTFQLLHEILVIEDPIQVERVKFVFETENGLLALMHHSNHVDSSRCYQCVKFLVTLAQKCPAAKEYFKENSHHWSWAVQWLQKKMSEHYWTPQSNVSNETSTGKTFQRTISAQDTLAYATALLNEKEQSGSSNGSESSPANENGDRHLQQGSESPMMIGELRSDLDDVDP
Summary of the method: as §1

[4] = target: T3, USP25 (UniProt Q9UHP3)
T3 sequence (whole entry): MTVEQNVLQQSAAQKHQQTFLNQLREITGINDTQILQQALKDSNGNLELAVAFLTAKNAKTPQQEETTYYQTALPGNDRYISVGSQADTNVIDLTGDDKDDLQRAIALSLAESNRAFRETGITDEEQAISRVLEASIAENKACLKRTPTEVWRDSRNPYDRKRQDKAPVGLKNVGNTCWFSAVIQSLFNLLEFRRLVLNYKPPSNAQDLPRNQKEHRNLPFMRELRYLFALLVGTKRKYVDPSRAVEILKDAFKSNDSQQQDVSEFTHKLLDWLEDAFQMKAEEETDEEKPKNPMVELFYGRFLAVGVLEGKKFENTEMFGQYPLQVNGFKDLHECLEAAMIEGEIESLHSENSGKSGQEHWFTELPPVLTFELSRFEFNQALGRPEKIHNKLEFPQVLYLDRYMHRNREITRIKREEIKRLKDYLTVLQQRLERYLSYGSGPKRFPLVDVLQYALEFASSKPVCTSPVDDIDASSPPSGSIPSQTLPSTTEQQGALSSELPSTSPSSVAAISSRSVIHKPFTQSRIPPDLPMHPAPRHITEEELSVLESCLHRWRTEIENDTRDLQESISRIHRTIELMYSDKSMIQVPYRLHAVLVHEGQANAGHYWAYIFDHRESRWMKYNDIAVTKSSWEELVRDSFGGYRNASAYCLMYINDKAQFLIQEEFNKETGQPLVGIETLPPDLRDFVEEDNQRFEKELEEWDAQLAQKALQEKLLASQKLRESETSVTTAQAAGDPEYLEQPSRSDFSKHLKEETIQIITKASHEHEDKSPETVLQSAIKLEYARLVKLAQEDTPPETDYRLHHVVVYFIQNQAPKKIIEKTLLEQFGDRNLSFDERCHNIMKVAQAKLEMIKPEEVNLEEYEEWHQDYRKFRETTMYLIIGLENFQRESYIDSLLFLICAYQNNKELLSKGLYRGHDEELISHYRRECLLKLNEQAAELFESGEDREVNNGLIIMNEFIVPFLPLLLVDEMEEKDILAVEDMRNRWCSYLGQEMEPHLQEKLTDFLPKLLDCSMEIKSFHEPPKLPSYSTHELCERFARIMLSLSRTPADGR
Summary of the method: as §1

[5] = target: T4, USP28 (UniProt Q96RU2)
T4 sequence (whole entry): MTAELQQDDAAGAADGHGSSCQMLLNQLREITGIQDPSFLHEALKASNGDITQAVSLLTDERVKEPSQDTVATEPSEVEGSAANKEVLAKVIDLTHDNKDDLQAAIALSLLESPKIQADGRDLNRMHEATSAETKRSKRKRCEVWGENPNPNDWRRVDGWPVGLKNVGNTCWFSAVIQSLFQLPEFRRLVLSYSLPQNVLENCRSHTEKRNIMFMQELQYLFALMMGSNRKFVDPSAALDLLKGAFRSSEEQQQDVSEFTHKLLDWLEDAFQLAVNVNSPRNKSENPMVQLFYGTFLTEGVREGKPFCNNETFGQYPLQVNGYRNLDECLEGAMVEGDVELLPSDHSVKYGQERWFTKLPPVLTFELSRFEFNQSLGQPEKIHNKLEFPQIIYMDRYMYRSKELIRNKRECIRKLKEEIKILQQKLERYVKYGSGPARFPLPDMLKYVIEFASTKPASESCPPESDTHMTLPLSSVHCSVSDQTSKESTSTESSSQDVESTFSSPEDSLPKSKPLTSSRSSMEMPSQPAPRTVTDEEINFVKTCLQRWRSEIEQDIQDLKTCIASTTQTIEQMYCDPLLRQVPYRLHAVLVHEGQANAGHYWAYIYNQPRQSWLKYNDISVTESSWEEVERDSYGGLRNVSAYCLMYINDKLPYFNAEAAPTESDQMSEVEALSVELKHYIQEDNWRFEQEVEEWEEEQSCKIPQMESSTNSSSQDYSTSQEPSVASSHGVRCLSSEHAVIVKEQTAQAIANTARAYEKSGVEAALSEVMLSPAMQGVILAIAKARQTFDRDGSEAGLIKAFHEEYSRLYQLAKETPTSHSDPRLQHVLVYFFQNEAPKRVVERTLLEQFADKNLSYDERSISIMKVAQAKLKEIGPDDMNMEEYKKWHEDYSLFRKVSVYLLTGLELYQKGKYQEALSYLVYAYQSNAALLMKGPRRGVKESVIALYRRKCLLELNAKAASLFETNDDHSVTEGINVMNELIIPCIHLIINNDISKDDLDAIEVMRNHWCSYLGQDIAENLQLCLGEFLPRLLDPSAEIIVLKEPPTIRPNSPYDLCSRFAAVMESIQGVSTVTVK
Summary of the method: as §1

Measured: log2 ratio of Biotin-Ahx-Ub-VS probe labelling

O=C(CCl)NCC1(c2ccccc2)CC1
inactive: [1] -0.058 | [2] 0.0204 | [3] -0.208 | [4] -0.366 | [5] -0.447
